USP10 inh – inhibitors of human USP10 deubiquitinase | Ubiquitin carboxyl-terminal hydrolase 10 (Homo sapiens), Q14694 | purified USP10, Ub-rhodamine fluorescence, 60 min | inhibition, % at 20 µM | actives 1.1% (n = 47,000)
Target sequence (Q14694 whole entry, looked up): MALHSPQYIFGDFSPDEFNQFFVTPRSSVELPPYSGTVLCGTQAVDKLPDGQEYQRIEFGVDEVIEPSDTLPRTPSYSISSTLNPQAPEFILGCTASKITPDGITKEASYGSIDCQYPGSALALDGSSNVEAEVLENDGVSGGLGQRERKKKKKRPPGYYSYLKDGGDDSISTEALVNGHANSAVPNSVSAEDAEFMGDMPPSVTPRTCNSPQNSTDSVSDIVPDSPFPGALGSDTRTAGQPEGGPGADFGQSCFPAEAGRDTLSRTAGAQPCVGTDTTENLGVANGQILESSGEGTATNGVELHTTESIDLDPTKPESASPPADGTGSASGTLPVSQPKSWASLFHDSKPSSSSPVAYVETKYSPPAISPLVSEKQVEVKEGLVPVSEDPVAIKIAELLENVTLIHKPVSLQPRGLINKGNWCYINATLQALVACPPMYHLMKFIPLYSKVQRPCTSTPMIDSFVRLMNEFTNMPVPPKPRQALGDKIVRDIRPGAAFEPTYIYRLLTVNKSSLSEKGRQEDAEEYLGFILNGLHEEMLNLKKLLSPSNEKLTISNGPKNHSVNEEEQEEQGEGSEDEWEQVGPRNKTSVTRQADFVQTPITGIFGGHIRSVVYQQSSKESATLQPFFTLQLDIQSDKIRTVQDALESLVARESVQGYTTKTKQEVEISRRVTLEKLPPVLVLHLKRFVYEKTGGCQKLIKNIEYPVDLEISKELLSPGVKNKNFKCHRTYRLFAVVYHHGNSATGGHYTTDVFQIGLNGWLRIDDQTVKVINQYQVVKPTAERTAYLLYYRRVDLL
USP8 inh – inhibitors of human USP8 deubiquitinase; actives 4.2% (n = 47,000); purified USP8, Ub-rhodamine cleavage fluorescence, 30 min; Ubiquitin carboxyl-terminal hydrolase 8 (Homo sapiens), P40818; inhibition, % at 20 µM
USP7 inh – inhibitors of human USP7 deubiquitinase. Ubiquitin carboxyl-terminal hydrolase 7 (Homo sapiens), Q93009. purified USP7, Ub-rhodamine cleavage fluorescence. inhibition, % at 20 µM. actives 0.3% (n = 47,000)
UCHL1 block – inhibitors of human UCHL1 deubiquitinase. purified UCHL1, Ub-rhodamine cleavage fluorescence. AID 1645859, 2021. actives 0.2% (n = 47,000). inhibition, % at 20 µM
Active calls of the source: *; x = no result given. This is a sample that favours compounds with a hit; in the whole collection about 4.6% have one here. Rule as the data show it: active = inhibition above about 30%; inactive = the rest.

SMILES	USP10 inh	USP8 inh	USP7 inh	UCHL1 block
O=C(NC1CCOCC1)N1CC[C@@H]2CN(C(=O)c3ccccc3)[C@@H]2C1	1	20	4	-1
O=C(CSc1nccn1-c1cccc(C(=O)Nc2ccccc2)c1)Nc1ccccc1F	5	51*	13	0
O=C1c2ccccc2C2(CCCC2)C(=O)N1Cc1ccccc1	8	49*	-59	3
O=C(Nc1ccccc1F)C1CCCN(S(=O)(=O)Cc2ccc(F)cc2)C1 (stereo not given)	3	-8	-2	0
COc1ccc2c(C)c(CC(=O)N[C@H](CSCc3ccccc3)C(=O)O)c(=O)oc2c1	4	13	1	2
O=C(CCc1ccccc1)Nc1cc(F)c2nc(N3CCOCC3)ccc2c1	-2	46*	-5	-2
Cc1cc(NC(=O)CSc2ncc(-c3cccc([N+](=O)[O-])c3)n2-c2cccc(Cl)c2)no1	64*	55*	12	-2
O=C(COC(=O)C(Cc1c[nH]c2ccccc12)NC(=O)c1ccccc1Cl)c1ccc([N+](=O)[O-])cc1 (stereo not given)	28	-107	4	5
CCCn1cnc2cc(-c3noc(CNC(=O)c4cccs4)n3)ccc21	-2	33*	6	0
O=C(NCC(c1ccc(Cl)cc1)N1CCOCC1)c1cc(-c2ccccc2)on1 (stereo not given)	-2	12	0	4
Cc1cccc(-n2nnc3c(=O)n(Cc4ccc([N+](=O)[O-])cc4)cnc32)c1	6	-8	0	-3
CCOc1cccc(CNc2nc3ccncc3n(Cc3ccccc3)c2=O)c1	-1	18	0	-5
O=C(Nc1ccc2ccccc2c1)C(=O)C1C(=O)Nc2ccccc21 (stereo not given)	7	62*	3	2
CCCN(CC(=O)Nc1ccccc1C)CC(=O)Nc1cccc2ccccc12	6	13	3	6
Cc1ccc(C2C3=C(NCCN=C3c3ccccc3)C(=O)N2c2ccccc2)cc1 (stereo not given)	-5	7	-14	0
O=C(Cn1c(=O)c2ccccc2c2ccccc21)Nc1ccc2c(c1)OCO2	42*	87*	27	9
Cc1ccc(CNC(=O)Cn2c(=O)n(CCCC(=O)NCc3ccc(F)cc3)c(=O)c3ccccc32)cc1	44*	43*	21	4
COc1ccc(/C=C/C(=O)Nc2ccc(Cl)c(-c3nc4ncccc4o3)c2)cc1	24	58*	12	2
COc1cc(C)cc2c1C(=O)c1c(cc(O)c(Cl)c1O)C2=O	5	-18	72*	73*
CCc1ccccc1Nc1nc(N)nc(CN2CCC(C)CC2)n1	-3	21	-3	-1
Clc1ccc(-c2cc3n(c2)CCc2cc4c(cc2-3)OCO4)cc1	-8	70*	-11	-8
Cc1cc(Nc2ccc(C)c(Cl)c2)n2nc(-c3cccnc3)nc2n1	-8	10	3	0
Cc1ccc2c(c1)c(=O)c(C(=O)c1ccccc1)cn2CC(=O)Nc1ccc2c(c1)OCO2	31*	71*	23	-1
O=C(Nc1ccc2c(c1)OCCO2)c1cccc2nc3ccccc3nc12	1	37*	9	8
Brc1ccc(Nc2nc(-c3ccccn3)nc3ccccc23)cc1	20	93*	16	4
SMILES	USP10 inh	USP8 inh	USP7 inh	UCHL1 block
COCCN1C(=O)C[C@@H](C(=O)N2CCCN(C(C)=O)CC2)[C@@H]1c1ccccc1	0	-1	6	2
Cn1cc(S(=O)(=O)Nc2ncn(Cc3cccc(Cl)c3)n2)cn1	-2	0	3	0
CCC1c2ccsc2CCN1S(=O)(=O)c1ccccc1C#N (stereo not given)	2	4	4	2
Cc1noc(C)c1CNC(=O)c1ccc2c(c1)OCO2	-3	-2	2	0
O=C1CC(C(=O)NCCc2ccccc2)n2c(nc3ccccc32)N1 (stereo not given)	17	43*	5	-1
Cc1cc(C)cc(NS(=O)(=O)c2cccc(-c3noc(C)n3)c2)c1	6	1	6	2
COc1ccc(CCNC(=O)Cn2c(=O)n(CCCCC(=O)NCc3ccc4c(c3)OCO4)c(=O)c3ccccc32)cc1OC	19	-3	9	4
O=C(Cn1c(=O)c2c(ncn2C2CCCC2)n(Cc2ccccc2)c1=O)NCC1CCCO1 (stereo not given)	-5	-13	-2	-3

Compound activity (PubChem BioAssay)
